From PubChem BioAssay (NCATS)
Records with an inconclusive call do not appear. Unless noted, the call rests on the fitted dose curve; in most records, active means well fitted curve in either direction with a large enough effect (not every such curve was filed as active); inconclusive means small, poorly fitted or top-dose-only effect, or another doubt; inactive means flat fitted curve, though single readings scatter.

Key:
[1] = AP1 Signaling Pathway (AID 357); conditions: ME-180 AP-1-bla reporter, EGF-induced, beta-lactamase ratio, 5 h; at 17.2 µM (top of the series) unless noted; further: on the % scale 0 is the no-effect control and ±100 the full control effect
Summary of the method: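 AP-1-bla ME-180 cells with beta-lactamase reporter under AP-1 response element, stimulated with EC50 EGF; compounds titrated, 5 hours at 37 degrees Celsius. CCF4 read at 460/530 nm ratio; positive and negative modulators judged by AC50.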

[2] = NFAT Signaling Pathway (AID 444); conditions: Jurkat NFAT-bla M1, carbachol, beta-lactamase ratio, 5 h; at 17.2 µM (top of the series) unless noted;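 further: carbachol stimulus at about its EC50 of 1 µM final; on the % scale 0 is the no-effect control and ±100 the full control effect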
Summary of the method: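 Read-out: CCF4 FRET ratio (460 nm/530 nm) after 1 h RT dye loading, used for %activity and AC50 from titration series. Cells: Jurkat NFAT-β-lactamase/M1 line, treated with compound plus 1 uM carbachol for 5 h, 37 °C.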

[3] = Stat Signaling Pathway (AID 446); conditions: ME-180 SIE beta-lactamase reporter, IL-6 stimulated, 5 h; at 17.2 µM (top of the series) unless noted;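 further: ME-180 cervical cancer cells given 40 pM IL-6 alongside compound; SIE-controlled beta-lactamase reporter measured as 460/530 nm FRET emission ratio; on the % scale 0 is the no-effect control and ±100 the full control effect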
Summary of the method: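 ME-180 cells carrying a SIE-driven beta-lactamase reporter are stimulated with 40 pM IL-6 for 5 h at 37C in the presence of compound. The 460/530 nm FRET substrate ratio is read after 2.5 h at RT. Data are normalised to 300 pM IL-6 and to 125 nM JAK inhibitor controls.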

[4] = biological target: Glucocorticoid receptor (Homo sapiens) (UniProt P04150); assay: GR-GFP Redistribution (AID 450;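 active means compounds whose dose series gives a full or clear partial fitted curve of increased nuclear translocation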; further: potency means the concentration at half of the fitted maximal effect)
Chain of Glucocorticoid receptor (Homo sapiens) (P04150 whole entry, looked up): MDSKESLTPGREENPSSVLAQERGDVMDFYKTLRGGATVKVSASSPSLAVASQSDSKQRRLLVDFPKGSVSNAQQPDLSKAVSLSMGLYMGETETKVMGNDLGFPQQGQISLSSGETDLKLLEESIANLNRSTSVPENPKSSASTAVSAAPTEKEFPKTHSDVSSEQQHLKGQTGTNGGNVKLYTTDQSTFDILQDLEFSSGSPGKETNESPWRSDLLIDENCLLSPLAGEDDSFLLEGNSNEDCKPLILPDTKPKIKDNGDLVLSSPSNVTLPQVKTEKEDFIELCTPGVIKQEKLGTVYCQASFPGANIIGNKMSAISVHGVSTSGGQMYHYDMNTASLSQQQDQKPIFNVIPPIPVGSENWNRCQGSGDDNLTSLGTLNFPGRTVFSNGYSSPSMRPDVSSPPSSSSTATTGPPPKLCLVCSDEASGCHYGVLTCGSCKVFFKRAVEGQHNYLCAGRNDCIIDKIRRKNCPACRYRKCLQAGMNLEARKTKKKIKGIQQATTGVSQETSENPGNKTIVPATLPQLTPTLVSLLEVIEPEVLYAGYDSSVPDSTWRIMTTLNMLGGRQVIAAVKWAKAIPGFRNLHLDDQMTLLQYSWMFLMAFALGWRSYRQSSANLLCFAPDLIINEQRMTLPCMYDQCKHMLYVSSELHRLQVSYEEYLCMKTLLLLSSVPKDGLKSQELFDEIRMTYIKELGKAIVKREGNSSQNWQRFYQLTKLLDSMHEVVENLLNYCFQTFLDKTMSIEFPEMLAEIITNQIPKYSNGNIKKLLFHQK

CC(C)C1Cc2c(sc3c2c(=O)n(Cc2ccccc2)c2nncn32)CO1 (stereo unspecified)
inactive: activity change, negative = inhibition [1] -0.408% | activity change, negative = inhibition [2] -11.6% | activity, negative = inhibition [3] -3.52% | Potency [4] > 20.6 µM

CC(O)(C#CCN1CCOCC1)c1ccccc1 (stereo unspecified)
inactive: activity change, negative = inhibition [1] -0.153% | activity change, negative = inhibition [2] 8.45% | activity, negative = inhibition [3] 7.2% | Potency [4] > 20.6 µM

CC1(C)CC(=O)C(C=N)=C(O)C1
inactive: activity change, negative = inhibition [1] -5.44% | activity change, negative = inhibition [2] 1.7% | activity, negative = inhibition [3] 2.78% | Potency [4] > 20.6 µM

COc1ccc(C(CC(=O)O)NC(=O)OC(C)(C)C)cc1 (stereo unspecified)
inactive: activity change, negative = inhibition [1] 12.1% | activity change, negative = inhibition [2] -0.371% | activity, negative = inhibition [3] 3.55% | Potency [4] > 20.6 µM

Cn1c(N)c(C#N)c2c(c1=S)CSC(C)(C)C2
inactive: activity change, negative = inhibition [1] 1.02% | activity change, negative = inhibition [2] -25.2% | activity, negative = inhibition [3] -2.98% | Potency [4] > 20.6 µM

CCN1CCc2c(C#N)c(N3CCOCC3)nc(NCCO)c2C1
inactive: activity change, negative = inhibition [1] 0.329% | activity change, negative = inhibition [2] 3.49% | activity, negative = inhibition [3] 11.3% | Potency [4] > 20.6 µM

CC(C)Oc1ccc(/C(O)=C2/C(=O)C(=O)N(CCN3CCOCC3)C2c2ccccc2)cc1 (stereo unspecified)
inactive: activity change, negative = inhibition [1] -9.89% | activity change, negative = inhibition [2] 19.7% | activity, negative = inhibition [3] -0.677% | Potency [4] > 20.6 µM

CCc1ccccc1NC(=O)CSC1=C(C#N)C(c2ccc(O)c(OC)c2)C2=C(CCCC2=O)N1 (stereo unspecified)
inactive: activity change, negative = inhibition [1] -4.47% | activity change, negative = inhibition [2] 2.67% | activity, negative = inhibition [3] -5.76% | Potency [4] > 20.6 µM

Cn1ncc(N=Cc2ccccc2)c1C(N)=O
inactive: activity change, negative = inhibition [1] 5.51% | activity change, negative = inhibition [2] 6.04% | activity, negative = inhibition [3] 5.52% | Potency [4] > 20.6 µM

Clc1ccc(-c2nn3c(-c4cccc(Cl)c4)nnc3s2)cc1
inactive: activity change, negative = inhibition [1] 10.2% | activity change, negative = inhibition [2] -4.86% | activity, negative = inhibition [3] 3.59% | Potency [4] > 20.6 µM

CCCCCOc1ccc(C(=O)NCC(=O)NCC(=O)OCC)cc1
inactive: activity change, negative = inhibition [1] -2.64% | activity change, negative = inhibition [2] -2.75% | activity, negative = inhibition [3] -0.468% | Potency [4] > 20.6 µM

Cn1c(=O)c2c(nc(NCC(O)CO)n2CCc2ccccc2)n(C)c1=O (stereo unspecified)
inactive: activity change, negative = inhibition [1] 8.87% | activity change, negative = inhibition [2] -3.8% | activity, negative = inhibition [3] 1.91% | Potency [4] > 20.6 µM

Cc1nc(Nc2ncc3c(n2)CC(C)(C)CC3=O)nc2ccccc12
inactive: activity change, negative = inhibition [1] -5.98% | activity change, negative = inhibition [2] 10.6% | activity, negative = inhibition [3] -25% | Potency [4] > 20.6 µM

COc1ccc(/C(O)=C2\C(=O)C(=O)N(CCN3CCOCC3)C2c2ccccc2OC)cc1 (stereo unspecified)
inactive: activity change, negative = inhibition [1] -4.72% | activity change, negative = inhibition [2] 15.6% | activity, negative = inhibition [3] -2.59% | Potency [4] > 20.6 µM

CC(C)CCOc1ccc(Cl)cc1CN1CCOCC1
inactive: activity change, negative = inhibition [1] 26.6% | activity change, negative = inhibition [2] 5.23% | activity, negative = inhibition [3] 9.43% | Potency [4] > 20.6 µM

Cn1c(N2CCN(c3ccccn3)CC2)nc2c1c(=O)n(Cc1ccccc1Cl)c(=O)n2C
inactive: activity change, negative = inhibition [1] 4.27% | activity change, negative = inhibition [2] 8.29% | activity, negative = inhibition [3] -8.44% | Potency [4] > 20.6 µM

CC1(C)Cc2c(C#N)c(N3CCOCC3)nc(Cc3ccccc3)c2CO1
inactive: activity change, negative = inhibition [1] -20.2% | activity change, negative = inhibition [2] -28.9% | activity, negative = inhibition [3] -7.6% | Potency [4] > 20.6 µM

COc1ccccc1N1CCN(C2CCN(C(=O)c3cc(OC)c(OC)c(OC)c3)CC2)CC1
inactive: activity change, negative = inhibition [1] 12.5% | activity change, negative = inhibition [2] 4.07% | activity, negative = inhibition [3] 10.4% | Potency [4] > 20.6 µM

COc1cccc(-c2nn3c(-c4ccco4)nnc3s2)c1
inactive: activity change, negative = inhibition [1] -16% | activity change, negative = inhibition [2] 2.73% | activity, negative = inhibition [3] 6.95% | Potency [4] > 20.6 µM
